For 26 compounds, inhibition results are on record in PubChem BioAssay AID488895 (Broad Institute, 2010).

Hit rate of the full screen: of about 340,000 compounds, about 120 (0.035%) were called active. The sample holds actives, similar compounds and a random draw of the others, so the mix is not that of the screen. Unmarked numbers belong to inactive results.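 Rule for the calls: active = mean replicate inhibition at least 50% and at least half of replicates individually reaching 50%; inconclusive = only one of the two criteria met; inactive = neither criterion met.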

The nature of this assay: E. coli Tat export inhibitors, primary screen, MC4100, TorA-mCherry reporter, fluorescence, single point (AID 488895).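 Note: exported cargo escapes ClpAP degradation while cytoplasmic cargo is degraded and loses fluorescence; 0% = median of neutral control wells and 100% = median of NaSCN control wells.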 Conditions: at 10 µM, stronger effect = higher value.
As usually defined, the inhibition is the drop in the measured response relative to a control, in per cent. As to `COc1c(N2CCN(C(=S)Nc3ccccc3F)C(C)C2)c(F)cc2c(=O)c(C(=O)O)cn(C3CC3)c12` (stereo unspecified), the inhibition is 91.3% (active).
The same measure for `CCN1CCN(C(=O)N[C@@H](C(=O)N[C@@H]2C(=O)N3C(C(=O)O)=C(CSc4nnnn4C)CS[C@H]23)c2ccc(O)cc2)C(=O)C1=O`: -0.914%; for `COc1ccc(C(=O)NCc2ccccc2C)cc1S(=O)(=O)NC1CCCC1`: -5.16%.
The same measure for `Cn1ccc(=Nc2ccc(NC(=O)c3ccc(N=c4ccn(C)c5ccc([N+](=O)[O-])cc45)cc3)cc2)cc1`: 112% (active); for `COCC(=O)N1CCc2ccc(NC(=O)c3ccccc3Cl)cc2C1`: -8.59%; for `O=C1OCC2=C1C(c1ccc(Cl)cc1)c1cc3c(cc1O2)OCO3` (stereo unspecified): 2.92%.
The same measure for `O=C(NCCO)C(=O)NCC(c1ccc2c(c1)OCO2)N1CCN(c2ccc(F)cc2)CC1` (stereo unspecified): 0.936%.
As for `CC(=O)c1ccc(NC(=O)C(C)OC(=O)c2ccc(NS(=O)(=O)c3ccc4[nH]c(=O)[nH]c4c3)cc2)cc1` (stereo unspecified), the inhibition was -1.62%.
In the case of `CCN(CCn1cccn1)Cc1nc(-c2ccc(C(=O)OC)cc2)no1` it was 0.0185%.
For the compound `COc1ccc2c3c1O[C@H]1C[C@@H](O)C=C[C@@]31CCN(C)C2`, the inhibition was -6.89%.
`NC(=O)C[C@@H]1NC(=O)CNC(=O)c2cc([N+](=O)[O-])cc(I)c2NCCC(C(N)=O)NC1=O` (stereo partly specified): the inhibition is -3.55%.
Regarding `COc1ccc(Br)cc1/C=N/Nc1ccc(S(=O)(=O)Nc2ccccc2C(=O)O)cc1[N+](=O)[O-]`, the inhibition is -2.56%.
In the case of `COc1cc(C2OC(c3cc(OC)c(OC)c(OC)c3)C(C)C2C)cc(OC)c1OC` (stereo unspecified) it was -3.59%; in that of `O=P(O)(CP(=O)(c1ccccc1)c1ccccc1)c1ccccc1O`, -10.9%.
In the case of `CCOc1ccc(CCNC(=O)C2CCN(c3ccc(N4CCOCC4)nn3)CC2)cc1OCC` it was -3.82%; in that of `Oc1ccccc1-c1cc(-c2ccc(Cl)cc2)n[nH]1`, -12.8%; in that of `O=C(NCc1ccccc1)c1onc(CSc2ccncc2)c1C(=O)NCc1ccccc1`, 4.39%.
In the case of `COCCCNC(=O)CCc1nc2cccnc2n1Cc1ccc(OC)cc1` it was 5.25%; in that of `Cn1c(=O)c(C(=O)Nc2ncccn2)c(O)c2ccccc21`, -0.24%.
Take `O=C1CCC/C(=N\NC(=O)NC2CCCCC2)C1`: the inhibition is 4.42%.
The same measure for `O=C(c1cc2ccccc2s1)N1CCN(c2ccccn2)CC1`: -5.47%; for `O=C1C=C(c2cccc(Br)c2)C[C@@H](c2ccc(F)cc2)C1`: 18.1%; for `Cc1cc(C)cc(C(=O)N2CCN=C2SCc2ccc([N+](=O)[O-])cc2)c1`: 7.58%.
In the case of `COc1ccc(S(=O)(=O)Nc2cccc3c2O[C@H](CN(C)S(=O)(=O)c2ccc(OC)cc2)[C@@H](C)CN([C@H](C)CO)C3=O)cc1` it was 0.274%.
The same measure for `CS(=O)(=O)N(CC(=O)N1CCOCC1)c1ccc2c3c(cccc13)CC2`: 2.34%; for `COC(=O)c1cc(NC(=O)CC2C(=O)NCCN2C(=O)c2ccc(F)cc2)cc(C(=O)OC)c1` (stereo unspecified): -6.39%.
